Each structure is given as a SMILES string.

Our source for the inhibition values is ChEMBL document CHEMBL1961873, “Compounds: GSK PKIS; Assays: Nanosyn kinase panel” (2012).

Test [1] deals with Serine/threonine-protein kinase MARK2 (Homo sapiens) (UniProt Q7KZI7). Conditions: at 1 µM.
Test [2] deals with PAS domain-containing serine/threonine-protein kinase (Homo sapiens) (UniProt Q96RG2). Conditions: at 0.1 µM.
Test [3] has the same target. To be noted: at 1 µM.
Test [4] concerns the target Phosphorylase b kinase gamma catalytic chain, skeletal muscle/heart isoform (Homo sapiens) (UniProt Q16816). To be noted: at 0.1 µM.
Test [5] shares this target. To be noted: at 1 µM.
For test [6], the target named is T1, Phosphorylase b kinase gamma catalytic chain, liver/testis isoform (Homo sapiens) (UniProt P15735).
T1 sequence (whole entry): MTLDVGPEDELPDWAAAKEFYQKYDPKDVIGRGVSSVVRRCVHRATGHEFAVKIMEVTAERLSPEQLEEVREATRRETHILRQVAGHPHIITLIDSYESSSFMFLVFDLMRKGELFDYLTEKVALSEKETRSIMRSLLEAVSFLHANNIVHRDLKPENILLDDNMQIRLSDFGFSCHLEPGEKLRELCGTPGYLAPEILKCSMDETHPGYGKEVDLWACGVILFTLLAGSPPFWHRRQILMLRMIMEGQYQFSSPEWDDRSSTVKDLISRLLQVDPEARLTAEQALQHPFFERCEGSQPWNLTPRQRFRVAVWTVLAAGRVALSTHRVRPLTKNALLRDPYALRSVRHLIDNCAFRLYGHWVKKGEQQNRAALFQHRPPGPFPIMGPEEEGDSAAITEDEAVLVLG
Conditions: at 0.1 µM.

The target of test [7] is T1, Phosphorylase b kinase gamma catalytic chain, liver/testis isoform (Homo sapiens). To be noted: at 1 µM.
Test [8] deals with Serine/threonine-protein kinase pim-1 (Homo sapiens) (UniProt P11309). To be noted: at 0.1 µM.
Test [9] has the same target. Conditions: at 1 µM.
The target in test [10] is Serine/threonine-protein kinase pim-2 (Homo sapiens) (UniProt Q9P1W9). To be noted: at 0.1 µM.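 Note: reported value is the mean percent inhibition of PIM2, measured in the GSK PKIS kinase inhibitor set screen.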
Sequence of Serine/threonine-protein kinase pim-2 (Homo sapiens) (Q9P1W9 whole entry, looked up): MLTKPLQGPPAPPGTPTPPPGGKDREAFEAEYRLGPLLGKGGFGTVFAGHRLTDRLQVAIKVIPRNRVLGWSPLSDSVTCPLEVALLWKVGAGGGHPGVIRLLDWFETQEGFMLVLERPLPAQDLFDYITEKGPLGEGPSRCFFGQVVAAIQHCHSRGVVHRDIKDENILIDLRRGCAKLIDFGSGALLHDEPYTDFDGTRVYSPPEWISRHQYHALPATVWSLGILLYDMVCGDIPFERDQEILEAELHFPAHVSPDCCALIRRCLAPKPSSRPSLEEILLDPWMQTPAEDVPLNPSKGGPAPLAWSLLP

Sequence of Phosphorylase b kinase gamma catalytic chain, skeletal muscle/heart isoform (Homo sapiens) (Q16816 whole entry, looked up, canonical isoform): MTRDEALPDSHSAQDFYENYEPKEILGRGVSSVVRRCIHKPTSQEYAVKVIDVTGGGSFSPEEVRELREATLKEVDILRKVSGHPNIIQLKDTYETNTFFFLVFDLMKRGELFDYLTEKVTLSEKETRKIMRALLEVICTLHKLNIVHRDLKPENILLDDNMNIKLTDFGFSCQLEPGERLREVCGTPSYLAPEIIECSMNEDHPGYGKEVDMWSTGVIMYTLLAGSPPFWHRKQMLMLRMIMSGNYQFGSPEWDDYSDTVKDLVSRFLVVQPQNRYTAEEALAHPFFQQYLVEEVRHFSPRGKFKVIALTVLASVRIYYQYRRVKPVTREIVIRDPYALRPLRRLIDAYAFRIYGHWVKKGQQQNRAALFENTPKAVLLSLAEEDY
Sequence of Serine/threonine-protein kinase pim-1 (Homo sapiens) (P11309 whole entry, looked up): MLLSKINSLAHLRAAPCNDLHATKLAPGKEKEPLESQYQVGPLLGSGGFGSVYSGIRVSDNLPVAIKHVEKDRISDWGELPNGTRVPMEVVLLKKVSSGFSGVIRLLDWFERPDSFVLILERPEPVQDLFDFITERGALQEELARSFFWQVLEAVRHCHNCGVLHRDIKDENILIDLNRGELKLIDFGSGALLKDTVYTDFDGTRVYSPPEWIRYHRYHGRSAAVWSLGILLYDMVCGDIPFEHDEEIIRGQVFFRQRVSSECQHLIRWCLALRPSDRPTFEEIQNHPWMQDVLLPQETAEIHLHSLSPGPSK
Sequence of PAS domain-containing serine/threonine-protein kinase (Homo sapiens) (Q96RG2 whole entry, the tested form may be a part): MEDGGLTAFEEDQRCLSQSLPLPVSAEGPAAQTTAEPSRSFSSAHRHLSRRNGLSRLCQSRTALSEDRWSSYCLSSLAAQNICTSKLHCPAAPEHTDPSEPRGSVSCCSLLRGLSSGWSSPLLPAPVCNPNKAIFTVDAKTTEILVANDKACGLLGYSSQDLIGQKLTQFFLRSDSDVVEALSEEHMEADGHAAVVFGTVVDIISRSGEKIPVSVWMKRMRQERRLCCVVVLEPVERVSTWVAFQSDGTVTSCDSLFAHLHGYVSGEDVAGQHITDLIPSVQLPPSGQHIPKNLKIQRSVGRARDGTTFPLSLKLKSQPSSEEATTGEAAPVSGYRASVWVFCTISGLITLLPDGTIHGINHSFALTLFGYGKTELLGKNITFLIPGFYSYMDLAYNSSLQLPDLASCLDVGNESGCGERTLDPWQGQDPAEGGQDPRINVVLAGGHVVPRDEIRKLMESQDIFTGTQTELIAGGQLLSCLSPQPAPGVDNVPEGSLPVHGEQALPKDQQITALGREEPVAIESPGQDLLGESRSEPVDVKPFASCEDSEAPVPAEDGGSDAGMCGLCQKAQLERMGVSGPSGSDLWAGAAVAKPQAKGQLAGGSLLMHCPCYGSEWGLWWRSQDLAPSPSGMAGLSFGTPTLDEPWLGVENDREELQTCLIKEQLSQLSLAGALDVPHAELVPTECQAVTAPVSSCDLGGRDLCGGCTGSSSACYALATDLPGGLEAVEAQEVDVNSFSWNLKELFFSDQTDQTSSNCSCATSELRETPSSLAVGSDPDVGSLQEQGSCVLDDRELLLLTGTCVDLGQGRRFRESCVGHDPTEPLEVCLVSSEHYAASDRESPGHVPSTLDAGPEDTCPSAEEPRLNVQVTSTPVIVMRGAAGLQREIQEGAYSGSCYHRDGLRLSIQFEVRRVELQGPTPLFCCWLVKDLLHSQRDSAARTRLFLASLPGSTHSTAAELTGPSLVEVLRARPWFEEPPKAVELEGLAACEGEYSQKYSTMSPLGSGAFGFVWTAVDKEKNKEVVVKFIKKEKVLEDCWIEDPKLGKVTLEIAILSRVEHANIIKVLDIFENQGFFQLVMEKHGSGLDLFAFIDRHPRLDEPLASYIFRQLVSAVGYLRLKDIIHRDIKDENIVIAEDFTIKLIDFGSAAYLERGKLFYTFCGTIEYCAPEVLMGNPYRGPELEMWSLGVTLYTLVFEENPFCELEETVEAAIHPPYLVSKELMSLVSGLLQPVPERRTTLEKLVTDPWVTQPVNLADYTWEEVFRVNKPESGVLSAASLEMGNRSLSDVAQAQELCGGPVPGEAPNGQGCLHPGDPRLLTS
Sequence of Serine/threonine-protein kinase MARK2 (Homo sapiens) (Q7KZI7 whole entry, the tested form may be a part): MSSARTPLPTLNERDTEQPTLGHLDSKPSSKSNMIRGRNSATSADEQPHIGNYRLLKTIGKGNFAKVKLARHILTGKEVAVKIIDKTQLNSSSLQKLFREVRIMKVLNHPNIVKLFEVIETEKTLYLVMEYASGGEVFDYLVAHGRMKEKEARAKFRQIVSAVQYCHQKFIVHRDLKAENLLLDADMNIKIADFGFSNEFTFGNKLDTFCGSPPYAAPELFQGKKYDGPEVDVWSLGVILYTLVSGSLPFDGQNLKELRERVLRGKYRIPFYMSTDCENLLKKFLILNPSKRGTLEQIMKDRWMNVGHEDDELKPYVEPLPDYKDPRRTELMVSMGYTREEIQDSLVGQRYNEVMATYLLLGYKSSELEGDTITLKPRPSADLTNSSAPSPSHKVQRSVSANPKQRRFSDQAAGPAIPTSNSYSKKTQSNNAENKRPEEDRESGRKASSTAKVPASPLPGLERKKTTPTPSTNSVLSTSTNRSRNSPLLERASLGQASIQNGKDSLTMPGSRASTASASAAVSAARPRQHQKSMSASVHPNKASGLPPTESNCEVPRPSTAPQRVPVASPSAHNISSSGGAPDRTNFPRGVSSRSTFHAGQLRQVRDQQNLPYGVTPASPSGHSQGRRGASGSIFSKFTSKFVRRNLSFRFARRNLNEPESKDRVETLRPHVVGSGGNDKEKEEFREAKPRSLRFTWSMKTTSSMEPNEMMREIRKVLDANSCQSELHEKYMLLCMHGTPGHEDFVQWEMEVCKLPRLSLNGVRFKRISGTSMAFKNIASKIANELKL

On to `COc1cc2ncn(-c3cc(OCCc4ccccc4)c(C(N)=O)s3)c2cc1OC`, for which the inhibition in test [1] was 2.11%; in [2], 0.16%; in [3], -0.56%; in test [4], 3.81%; in test [5] it was 2.4%; in test [6], 1.37%. Besides, the inhibition in test [7] is 0.33%; in test [8], -0.26%; in test [9], -0.29%; in [10], -0.04%.

Take `Cc1ccc(C(=O)NC(C)C)cc1-c1ccc(C(=O)NCC2CC2)cc1`: the inhibition in test [1] was 2.12%; in test [2], 0.53%; in [3], 0.4%; in test [4], -0.31%; in test [5] it was 1.18%; in [6] it was -5.49%. Moreover, the inhibition was -6.57% in test [7], 0.13% in test [8], 0.56% in [9] and 0.1% in [10].

As to `NC(=O)c1cc(-c2ccc(F)cc2)cc(-c2ccncc2)c1N`, the inhibition in test [1] is -0.63%; in test [2] it was -1.01%; in test [3], -1.24%; in test [4], 5.8%; in [5], 5.92%; in test [6] it was 4.55%. Moreover, the inhibition in [7] was 5.76%; in [8] it was 0.02%; in test [9], 1.09%; in [10], -0.12%.

Consider `Cc1nnc(-c2ccc(C)c(-c3ccc(C(=O)NCc4ccc(Cl)cc4)cc3)c2)o1`, for which the inhibition is 2.93% in test [1]; -0.31% in test [2]; 0.36% in test [3]; 4.66% in test [4]; 5.75% in test [5]; 5.44% in test [6]. The inhibition is 5.11% in test [7], 0.2% in test [8], 1.19% in [9] and -3.59% in [10].

Turning to `CS(=O)(=O)CCNCc1ccc(-c2ccc3ncnc(Nc4ccc(OCc5ccccc5)c(Br)c4)c3c2)o1`, the inhibition is -0.56% in [1]; -0.29% in test [2]; 0.16% in test [3]; 7% in test [4]; 3.21% in test [5]; 5.03% in [6]. Moreover, the inhibition is 4.55% in [7], -0.99% in test [8], -0.09% in test [9] and -3.07% in test [10].

Regarding `O=C(Nc1ccc(Oc2ccc3[nH]c(NC(=O)c4ccccc4)nc3c2)cc1)Nc1cc(C(F)(F)F)ccc1F`, the inhibition in [1] came out at 1.49%; in test [2] it was 0.68%; in test [3], 0.73%; in test [4], 1.45%; in test [5], 7.47%; in [6] it was 3.99%. Further, the inhibition in test [7] was 4.6%; in test [8] it was 0.97%; in test [9], 0.07%; in test [10], -0.34%.

As to `O=C1NC(=O)C(c2cccc(Cl)c2)=C1Nc1ccc(Cl)c(C(=O)O)c1`, the inhibition in test [1] was found to be 0.4%; in test [2] it was 0.25%; in test [3] it was 1.42%; in test [4], 3.55%; in [5] it was 5.32%; in test [6], 4.58%. Besides, the inhibition was 5.29% in test [7], -0.66% in [8], -0.28% in [9] and -0.18% in test [10].

Take `Clc1ccc(CNc2nccc(-c3cnn4ncccc34)n2)cc1`: the inhibition in test [1] is 2.93%; in [2] it was 0.92%; in test [3], 1.97%; in test [4], -0.23%; in test [5], 5.35%; in test [6], 2.58%. Also, the inhibition in test [7] is 2.28%; in test [8], 1.63%; in test [9], 3.93%; in test [10], -0.52%.

For the molecule `N#Cc1ccc(Oc2nccc(-c3c(-c4ccc(F)cc4)ncn3C3CCNCC3)n2)cc1`, the inhibition was -1.45% in [1]; -0.29% in test [2]; -0.33% in [3]; 5.34% in test [4]; 6.84% in [5]; 4.1% in [6]. Further, the inhibition in [7] was 4.74%; in [8], 1.27%; in [9], 2.26%; in test [10], -0.01%.

As to `CN(C)CCCNc1nccc(-c2c(-c3ccc(F)cc3)nn3cc(C(F)(F)F)ccc23)n1`, the inhibition was 2.71% in test [1]; 0.83% in test [2]; -0.37% in test [3]; -0.27% in [4]; 2.68% in test [5]; 2.52% in test [6]. For the same molecule, the inhibition in [7] is 0.17%; in test [8], 0.62%; in test [9] it was 1.32%; in test [10], -3.76%.

Regarding `Cc1ccc(NC(=O)c2ccoc2)cc1-c1ccc(C(=O)NCC2CC2)cc1`, the inhibition was -0.97% in test [1]; 1.03% in test [2]; 0.47% in test [3]; 3.88% in test [4]; 1.73% in test [5]; 3.37% in test [6]. The inhibition is 3.24% in [7], 0.53% in test [8], 0.47% in [9] and -0.3% in [10].

For the molecule `COc1cccc(/C=N/Nc2ncnc3c2cnn3-c2cccc(OC)c2)c1`, the inhibition was 0.57% in [1]; -0.3% in [2]; -1.16% in test [3]; 0.94% in test [4]; 2.68% in test [5]; 3.6% in test [6]. Moreover, the inhibition was 2.4% in test [7], 0.63% in test [8], 1.58% in test [9] and -0.75% in test [10].

As to `COc1ccc2ncn(-c3cc(O[C@H](C)c4ccccc4Cl)c(C(N)=O)s3)c2c1`, the inhibition is 0.49% in test [1]; -0.21% in test [2]; 0.54% in test [3]; 5.98% in [4]; 7.62% in [5]; 6% in test [6]. Moreover, the inhibition in test [7] is 5%; in test [8], -0.74%; in test [9] it was 3.29%; in test [10], -3.96%.

Regarding `c1ccc(-c2n[nH]cc2-c2ccnc(-c3ccc(OCCN4CCOCC4)cc3)c2)nc1`, the inhibition in test [1] is 6.97%; in test [2], 4.29%; in [3], 2.12%; in [4], 3.14%; in test [5], 5.98%; in test [6] it was -1.14%. Moreover, the inhibition in [7] is -3.23%; in test [8] it was 1.29%; in test [9], 1.87%; in [10] it was 7.01%.

Regarding `NC(=O)Cc1ccccc1Oc1nccc(-c2c(-c3ccc(F)cc3)ncn2C2CCNCC2)n1`, the inhibition in test [1] is 2.22%; in test [2], 0.15%; in test [3], -0.7%; in test [4], 4.43%; in test [5], 6.28%; in [6] it was 2.61%. Also, the inhibition in test [7] was 0.83%; in test [8], 0.4%; in test [9], 0.97%; in [10], 0.18%.

As to `Fc1ccc(-c2ncn(C3CCNCC3)c2-c2ccnc(Oc3ccc(F)c(F)c3)n2)cc1`, the inhibition in test [1] was 1.71%; in test [2], -0.38%; in test [3], -0.29%; in test [4] it was 6.75%; in test [5], 10.8%; in test [6], 4.85%. In addition, the inhibition in [7] was 4.7%; in test [8], -1.11%; in [9], -0.52%; in [10], -3.98%.

For the molecule `Fc1ccc(-c2ncn(C3CCNCC3)c2-c2ccnc(Oc3ccc(Oc4ccccc4)cc3)n2)cc1`, the inhibition in test [1] was 4.07%; in [2] it was -2.03%; in test [3], -0.39%; in [4] it was 0.96%; in test [5] it was -5.23%; in [6] it was 5.51%. The inhibition was 6.26% in test [7], 0.09% in test [8], 0.87% in [9] and -0.33% in test [10].

By inhibition is commonly meant the change of the read-out against control, counted positive when it falls.
